Shown are actives, neighbours in structure and some others; about 21% of the full set was active somewhere.
TDP1 cell noCPT – qHTS for Inhibitors of human tyrosyl-DNA phosphodiesterase 1 (TDP1): qHTS in cells in absence of CPT. DT40 Tdp1-/- hTDP1 cells, no CPT, ATP luminescence, 48 h. Potency, µM (titrated, usually from 46.2 µM), for the others: at the highest dose activity change, negative = growth inhibition, usual class: inhibitors. 420,000 compounds, 15% hits; note: potency is the fitted concentration of half-maximal effect; nearly all actives have a fitted effect of over 55% in size
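Compound effects on proliferation are scored in DT40 Tdp1-/-;hTDP1 cells in the absence of CPT. ATP levels (CellTiter-Glo luminescence) are recorded after a ≥48 hr, 37 °C incubation.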
IL-1B inflam inh – blocks inflammasome-driven IL-1 beta release. THP-1 LPS/ATP IL-1B secretion, AlphaLISA, 16 h; active compounds read low. activity change, % at 57.5 µM. 360,000 compounds, 4.7% hits; in the data active = activity change below about -50%; inconclusive = mostly about -30% to -49%
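Secreted IL-1B measured by AlphaLISA bead assay after 16 h compound exposure of THP-1 cells; compounds (final up to 57.5 uM) added 1 h before LPS (250 ng/mL) and ATP (1.25 mM) stimulation; lower signal means less secretion.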
RORg inh – ROR gamma (mouse) transcription inhibition; P51450; Drosophila S2 Gal4-RORgamma UAS-luciferase reporter, 20 h; Potency, µM (top dose mostly 53.6 µM), without a hit: at the top dose activity change, negative = inhibition, actives largely listed as inhibitors; 310,000 compounds, 5.4% hits; AID 2551; note: potency is the fitted concentration of half-maximal effect; nearly all actives have a fitted effect of over 60% in size
Target sequence (P51450 whole entry, looked up, the tested form may be a part): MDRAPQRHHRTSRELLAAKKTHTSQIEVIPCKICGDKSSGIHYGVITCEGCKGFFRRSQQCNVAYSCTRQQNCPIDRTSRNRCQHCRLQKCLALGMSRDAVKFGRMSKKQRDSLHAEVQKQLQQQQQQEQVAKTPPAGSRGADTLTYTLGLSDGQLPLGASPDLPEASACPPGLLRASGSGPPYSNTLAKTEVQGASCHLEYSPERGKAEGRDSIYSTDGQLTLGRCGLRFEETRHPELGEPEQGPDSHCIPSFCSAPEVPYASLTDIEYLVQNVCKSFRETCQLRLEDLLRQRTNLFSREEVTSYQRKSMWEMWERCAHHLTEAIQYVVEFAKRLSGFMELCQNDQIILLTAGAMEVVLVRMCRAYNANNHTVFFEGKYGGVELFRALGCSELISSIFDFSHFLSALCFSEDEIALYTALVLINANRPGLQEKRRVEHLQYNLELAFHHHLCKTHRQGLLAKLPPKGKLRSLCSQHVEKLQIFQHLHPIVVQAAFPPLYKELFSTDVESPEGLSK
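A Gal4/UAS one-hybrid system in insect cells: metallothionein-promoter Gal4–ROR gamma fusion plus Photinus luciferase reporter. Copper sulfate 700 uM final, 20 hr ambient incubation, luminescent detection after 10 min with reagent.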
DT40 TDP1 CPT – DT40-hTDP1 cell growth loss with CPT | Potency, µM (highest dose often 46.2 µM), inactives show at the top dose activity change, negative = growth inhibition, actives largely listed as inhibitors | chicken DT40 Tdp1-/-;hTDP1 cells + 20 nM CPT, ATP luminescence, 48 h | AID 686979 | 420,000 compounds, 12% hits; note: potency is the fitted concentration of half-maximal effect; nearly all actives have a fitted effect of over 55% in size
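Chicken DT40 Tdp1-/- cells complemented with human TDP1, 400 cells/well, exposed to compounds plus 20 nM camptothecin for at least 48 h at 37 C; viability read as ATP content by CellTiter-Glo luminescence.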
ELG1 DNA repair – inhibitors of ELG1-dependent DNA repair in HEK293T cells; HEK293T ELG1-luciferase reporter, luminescence, 16 h; DNA damage induced by 5-fluorouridine; Potency, µM (titrated, usually from 46.1 µM), for inactives: at the highest dose activity change, negative = inhibition, hits mostly inhibitors; 330,000 compounds, 2.3% hits; AID 504467; note: potency is the fitted concentration of half-maximal effect; nearly all actives have a fitted effect of over 55% in size
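Luminescence from the luciferase reporter, measured 30 min after ONE-Glo reagent at room temperature, was the read-out. Beforehand, 2,000 cells per well were exposed for 16 hr at 37 °C to 5-fluorouridine together with compound or vehicle.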
VP16 counter – Gal4-VP16 reporter inhibition counter-screen; Drosophila S2 Gal4-VP16 UAS-luciferase, luminescence, 20 h; Potency, µM (titrated, usually from 53.6 µM), for inactives: top-dose activity, negative = inhibition, most hits filed as inhibitors; 310,000 compounds, 3.5% hits; AID 2546;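 note: Gal4-VP16 expression switched on by copper sulfate through the metallothionein promoter; potency is the fitted concentration of half-maximal effect; nearly all actives have a fitted effect of over 50% in size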
Active calls of the source: *; [ ] = dose if it differs, or a comment. Unless noted, calls come from the whole dose curve; as a rule, active = well fitted curve in the direction sought with a large enough effect; inconclusive = small, poorly fitted or top-dose-only effect, or another doubt; inactive = no such curve, though single readings can be large; an effect the other way counts as inactive or inconclusive. % is set by controls: 0 for no effect and ±100 for the full control effect.

`COc1ccc2nc(SCC(=O)NCC3CCCO3)c(C#N)cc2c1` (stereo not drawn) gave TDP1 cell noCPT inconclusive, IL-1B inflam inh 19.1, RORg inh -31.9%, DT40 TDP1 CPT -23.4%, ELG1 DNA repair inconclusive and VP16 counter 7.1%.
O=C(NC1CCCC1)C1c2ccccc2OCC(=O)N1Cc1ccc2c(c1)OCO2 (stereo not drawn) was read as TDP1 cell noCPT inconclusive, IL-1B inflam inh -3.6 and DT40 TDP1 CPT -7.3%.
For CC1(C)OC2OC(C(=O)N/N=C/c3cc(Br)ccc3O)C3OC(C)(C)OC3C2O1 (stereo not drawn) the results were TDP1 cell noCPT 14.6µM*, IL-1B inflam inh 0.0, RORg inh 1.58µM*, DT40 TDP1 CPT 14.6µM*, ELG1 DNA repair inconclusive and VP16 counter inconclusive.
CCCC1=NN(C(=O)CCc2ccccc2O)C(O)(C(F)(F)F)C1 (stereo not drawn) was read as TDP1 cell noCPT -7.1%, IL-1B inflam inh 13.9, RORg inh inconclusive, DT40 TDP1 CPT -16.5%, ELG1 DNA repair 4.5% and VP16 counter inconclusive.
COc1cccc(NC(=O)N(C)C[C@@H]2OCc3cn(nn3)CCCC(=O)N([C@H](C)CO)C[C@H]2C)c1 was read as TDP1 cell noCPT 17.5%, IL-1B inflam inh 29.0 and DT40 TDP1 CPT 6.2%.
Screening O=C(NC1=NCCS1)c1ccncc1 returned TDP1 cell noCPT 2.9%, IL-1B inflam inh -3.2, RORg inh -14.5%, DT40 TDP1 CPT 1.3%, ELG1 DNA repair -1.6% and VP16 counter 4.9%.
For NC(=O)CN1CCN(c2ccccc2F)CC1 the results were TDP1 cell noCPT -13.1%, IL-1B inflam inh -11.3, RORg inh -9.3%, DT40 TDP1 CPT 7.0%, ELG1 DNA repair -4.9% and VP16 counter 0.4%.
CCOC(=O)C1=NN(C(=O)COc2ccccc2)C(O)(c2ccc(Br)cc2)C1 (stereo not drawn) was read as TDP1 cell noCPT 0.0%, IL-1B inflam inh 13.1, RORg inh 4.47µM*, DT40 TDP1 CPT -24.6%, ELG1 DNA repair -3.4% and VP16 counter 11.2µM*.
`Cc1cccc(C)c1NC(=O)CCC(=O)N1Cc2ccccc2Oc2ncccc21` gave TDP1 cell noCPT -26.0% and DT40 TDP1 CPT -6.9%.
`NC(=O)c1cc(-c2ccccc2)sc1NC(=O)CN1CCCCC1` gave TDP1 cell noCPT 23.1µM*, IL-1B inflam inh -50.9*, RORg inh inconclusive, DT40 TDP1 CPT 20.6µM*, ELG1 DNA repair inconclusive and VP16 counter -27.5%.
For CC1CC(C)CN(CC(=O)N2CCCc3c2c(=O)oc2ccc(OCc4ccccc4)cc32)C1 (stereo not drawn) the results were TDP1 cell noCPT 11.6µM*, IL-1B inflam inh -29.9, RORg inh -0.3%, DT40 TDP1 CPT 20.6µM*, ELG1 DNA repair inconclusive and VP16 counter 3.9%.
`Cc1ccc(Nc2nc3ccccc3c3nncn23)c(Cl)c1` gave TDP1 cell noCPT -25.1% and DT40 TDP1 CPT -23.9%.
O=C(NNC(=O)c1cccc(S(=O)(=O)N2CCc3ccccc32)c1)c1ccccc1 was read as TDP1 cell noCPT 5.17µM*, IL-1B inflam inh 29.8, RORg inh 32.7%, DT40 TDP1 CPT inconclusive, ELG1 DNA repair inconclusive and VP16 counter inconclusive.
`CCCCN(CC)CCNC(=O)CCn1cnc2onc(-c3ccc(F)cc3)c2c1=O` gave TDP1 cell noCPT 23.1µM* and DT40 TDP1 CPT 25.9µM*.
For CC(C)CN1C(=O)c2ccc(C(=O)Nc3ccncc3)cc2C1=O the results were TDP1 cell noCPT inconclusive, IL-1B inflam inh -13.2, RORg inh inconclusive, DT40 TDP1 CPT inconclusive, ELG1 DNA repair inconclusive and VP16 counter 20µM*.
Screening Nc1nc2ccccc2cc1C(=O)NCc1ccc(-c2ccccc2)cc1 returned TDP1 cell noCPT 0.164µM*, IL-1B inflam inh 9.9 and DT40 TDP1 CPT 1.03µM*.
Screening OCC[C@H]1C[C@H](O)[C@@H](O)[C@]2(CCCc3ccccc3O2)O1 returned TDP1 cell noCPT 5.0%, IL-1B inflam inh 13.2, DT40 TDP1 CPT 11.7% and ELG1 DNA repair 0.3%.
For CC(C)c1ccccc1OCCNC(=O)c1cccnc1 the results were TDP1 cell noCPT 20.6µM*, IL-1B inflam inh 1.8, RORg inh -36.3%, DT40 TDP1 CPT 18.4µM*, ELG1 DNA repair inconclusive and VP16 counter inconclusive.
For CSc1nsc(SC)c1NC(=O)Nc1ccccn1 the results were TDP1 cell noCPT inconclusive, IL-1B inflam inh 1.3, RORg inh 18.9%, DT40 TDP1 CPT 16.4µM*, ELG1 DNA repair -9.8% and VP16 counter -9.5%.
`CCc1cc(=O)oc2cc(C)cc(O)c12` gave TDP1 cell noCPT inconclusive, IL-1B inflam inh 7.7, RORg inh -5.1%, DT40 TDP1 CPT inconclusive, ELG1 DNA repair -22.9% and VP16 counter 6.0%.
COc1ccc(C)cc1NC(=O)c1nnn(Cc2cc(C)ccc2C)c1N was read as TDP1 cell noCPT inconclusive, IL-1B inflam inh 48.9, RORg inh 23.6%, DT40 TDP1 CPT inconclusive, ELG1 DNA repair 25.5% and VP16 counter 0.0%.
`O=c1cc(CSc2ccc(Cl)cc2)nc(-c2ccccn2)[nH]1` gave TDP1 cell noCPT 4.11µM*, IL-1B inflam inh -8.5, RORg inh 3.98µM*, DT40 TDP1 CPT 4.11µM*, ELG1 DNA repair inconclusive and VP16 counter 4.47µM*.
For COc1ccc2o/c(=N\O)c(C(=O)Nc3ccccc3OC)cc2c1 the results were TDP1 cell noCPT 5.8µM*, IL-1B inflam inh -13.5, RORg inh 2.82µM*, DT40 TDP1 CPT 3.66µM*, ELG1 DNA repair 20.7% and VP16 counter inconclusive.
Screening CCCC[C@@H]1CNC(=S)N1CC1CCCCC1 returned TDP1 cell noCPT inconclusive, IL-1B inflam inh -5.7, RORg inh 1.41µM*, DT40 TDP1 CPT inconclusive, ELG1 DNA repair -2.8% and VP16 counter 6.31µM*.
CNc1ncnc2ccc(-c3cccc(OC)c3)cc12 was read as TDP1 cell noCPT 23.1µM*, RORg inh 36.9%, DT40 TDP1 CPT 16.4µM* and VP16 counter -12.0%.
Screening CCOc1ccc(-c2nc3c(c(CC)nn3-c3ccccc3)c3cc(OC)c(OC)cc23)cc1 returned TDP1 cell noCPT -4.6% and DT40 TDP1 CPT -18.8%.
For COc1ccc(S(=O)(=O)N(C)c2ccc(C(=O)N3CCN(C)CC3)cc2)cc1 the results were TDP1 cell noCPT -28.3%, IL-1B inflam inh 9.7, RORg inh 2.0%, DT40 TDP1 CPT -14.5%, ELG1 DNA repair -4.0% and VP16 counter -1.7%.
Screening CC(O)CNc1nc2ccccc2n1CC(=O)NCCc1ccc(Cl)cc1 (stereo not drawn) returned TDP1 cell noCPT inconclusive, IL-1B inflam inh -11.8, RORg inh 6.8%, DT40 TDP1 CPT inconclusive, ELG1 DNA repair -7.2% and VP16 counter 12.2%.

Source: PubChem
